Source: PubChem BioAssay AID1490 (National Center for Advancing Translational Sciences (NCATS), 2009)
About 11,000 (3.5%) of roughly 310,000 compounds were called active. About 4% were inconclusive and are not listed. The sample holds actives, similar compounds and a random draw of the others, so the mix is not that of the screen. Unmarked numbers belong to inactive results. The call rests on the fitted dose curve; in most records, active means well fitted inhibition curve with a large enough effect; inconclusive means small, poorly fitted or top-dose-only effect, or another doubt; inactive means no such curve, though single readings can be large or run the other way.

Molecular target: 4'-phosphopantetheinyl transferase ffp (Bacillus subtilis) (UniProt Q9F4F7)
Experiment: qHTS Assay for Inhibitors of Bacillus subtilis Sfp phosphopantetheinyl transferase (PPTase);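 further: the enzyme is Sfp with the accession as filed and its product quenches rhodamine fluorescence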;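 on largest response in the series, negative = inhibition: 0% = enzyme reaction without inhibitor and -100% = no enzyme wells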
Details: Biochemical Sfp PPTase activity
Method in brief: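 Step 1, compound plus 15 nM Sfp-PPTase, 15 min, room temperature. Step 2, add rhodamine-CoA (5 uM) and BHQ-2-YbbR (12.5 uM). Step 3, read 525/598 nm fluorescence at 0 and 30 min.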
Potency means the concentration at half of the fitted maximal effect.

SMILES | largest response in the series, negative = inhibition [%] | Potency
NS(=O)(=O)c1ccc(CCNS(=O)(=O)c2cccc3cccnc23)cc1 | 2.24 | –
COc1ccc(/C=C2\SC(=S)N(CCC(=O)Nc3ccccn3)C2=O)cc1OC | 11 | –
Nc1ccccc1SC(C[N+](=O)[O-])c1ccccc1 (configuration not stated) | – | 7.94 µM (active)
CCOc1ccc(CNC(=O)CCC(=O)N2CCSc3ccccc32)cc1 | 11.6 | –
CC(Sc1sc(=S)sc1SC(C)C(=O)O)C(=O)O (configuration not stated) | – | 79.4 µM (active)
Cc1cc([N+](=O)[O-])c(N2CCC[C@@H]2C(=O)O)c([N+](=O)[O-])c1 | 0.854 | –
COc1ccccc1C1CCN(C(=S)Nc2ccc(Br)cc2)CC1 | 16.1 | –
Cc1ccnc(NS(=O)(=O)c2ccc(NC(=O)c3ccc(S(=O)(=O)N4CCOCC4)cc3)cc2)n1 | 28.5 | –
COc1ccc(-c2c3c(=O)n(C)c(=O)n(C)c3cn2-c2cccc(OC)c2)cc1 | 3.62 | –
O=C(CCCN1C(=O)/C(=C/c2ccco2)SC1=S)Nc1ccccc1 | – | 31.6 µM (active)
Oc1c(C(c2ccco2)N2CCC3(CC2)OCCO3)sc2ncnn12 (configuration not stated) | – | 28.2 µM (active)
O=C(C[n+]1cc(Br)cc2ccccc21)c1ccc(F)cc1 | 4.07 | –
COc1ccc(C)cc1NC(=O)CN(C)S(=O)(=O)c1ccc2c(c1)n(C)c(=O)c(=O)n2C | 13.5 | –
O=C(CN1CCN(S(=O)(=O)c2ccc(Cl)s2)CC1)NCc1ccc(Cl)cc1 | – | 56.2 µM (active)
CCOC(=O)c1c(N)sc(C(C)=O)c1C | -34.1 | –
CC(=O)N1CSCC1C(=O)O (configuration not stated) | – | 20 µM (active)
COC(=O)c1c(NC(=O)C(=O)N2CCCCC2)sc2c1CC(C)(C)OC2 | -1.3 | –
COc1ccc(-c2nc(SCC(=O)N3CCOCC3)n[nH]2)cc1 | 18.2 | –
CCOC(=O)[C@H]1[C@H]2COc3cc(OC)ccc3[C@@H]2N2C(=O)N(c3ccc(Br)cc3)C(=O)[C@@]12C | 5.98 | –

SMILES | largest response in the series, negative = inhibition [%] | Potency
NC(=O)CSc1nnc(NC(=O)c2ccc(Br)o2)s1 | 4.59 | –
C=CCn1c(=S)[nH]c2scc(-c3ccco3)c2c1=O | – | 20 µM (active)
CN1CCN(CCCCOc2cccc3ccccc23)CC1 | 4.87 | –
Cc1ccc(S(=O)(=O)N(CC(O)CN2C(=O)NC(C)(C)C2=O)c2cccc([N+](=O)[O-])c2)cc1 (configuration not stated) | 5.58 | –
CC(Nc1nc(C(F)(F)F)nc2ccccc12)c1cccs1 (configuration not stated) | 2.55 | –
N#Cc1ccsc1NC(=O)CN1CCCCC1 | – | 89.1 µM (active)
CN(CC(=O)NCCN1CCOCC1)S(=O)(=O)c1ccc(F)cc1 | 16.5 | –
COC(=O)c1c(-c2ccc(C)cc2)csc1N | – | 44.7 µM (active)
O=C(Cc1ccccc1)n1nc(-c2ccccc2)nc1NCc1ccco1 | 0.0328 | –
CCN(CC)CCN1C(=O)C(=O)/C(=C(/O)c2ccccc2)C1c1ccccc1F (configuration not stated) | 4.16 | –
COc1cc(C(=S)N2CCOCC2)cc(OC)c1OC(=O)c1cc([N+](=O)[O-])cc([N+](=O)[O-])c1 | 4.17 | –
O=C(N/N=C\c1cc(Br)c(Br)o1)C1COc2ccccc2O1 (configuration not stated) | – | 39.8 µM (active)
CCN1CCN(CCNC(=O)c2ccc3c(c2)NC(=O)/C(=C\c2ccc(OC)c(OC)c2)S3)CC1 | -5.49 | –
CC[C@@]12C=C(/C=C/c3ccccc3)[C@](CC)(C1)[C@H](c1ccccc1)CC2=O | -22.6 | –
COc1ccc(N2CCC(N3CCN(C)C(CCO)C3)CC2)cc1 (configuration not stated) | -5.05 | –
CCOC(=O)C1(C)NC(c2ccco2)C2C(=O)N(c3ccccc3)C(=O)C21 (configuration not stated) | 27.2 | –
Cn1cc(-c2nc3cnc(N4CCNCC4)nc3n(CCc3ccccc3)c2=O)c2ccccc21 | – | 39.8 µM (active)
c1nc(COc2nsnc2N2CCOCC2)cs1 | 0.0907 | –
N#C/C(=C/c1ccc(-c2ccccc2[N+](=O)[O-])o1)C(=O)NCCN1CCCCC1 | -17.3 | –

SMILES | largest response in the series, negative = inhibition [%] | Potency
COc1ccc(C(=O)NC(C)Cn2nc(C)cc2C)cc1OC1CCN(C(C)=O)CC1 (configuration not stated) | 12.4 | –
COc1cc(C(=O)NN(CCC#N)C2=NS(=O)(=O)c3ccccc32)cc(OC)c1OC | 11.7 | –
CC(C)(C)c1ccc(NC(=O)NCc2ccco2)cc1 | 8.16 | –
O=S(O)S(=O)(=O)O | 7.74 | –
Cc1ccc(S(=O)(=O)N/N=C\c2cc3c(cc2[N+](=O)[O-])OCO3)cc1 | -17.6 | –
COc1ccc(/C=C/C(=O)N2CCCC2)cc1OC | -0.604 | –
COc1ccc(CNc2ncncc2-c2ccccc2OC)c(OC)c1 | -6.24 | –
Cc1ccccc1-c1nc(CS(=O)(=O)CC(=O)NC(C)c2ccccc2)c(C)o1 (configuration not stated) | 1.96 | –
Cc1ccc(C(C)(C)C)c(OCCCCN2CCCC2)c1 | -28.7 | –
CN(Cc1ccccc1)C(=O)CSc1nc2ccccc2[nH]1 | 9.63 | –
O=[N+]([O-])/C=C/c1ccc2c(ccn2Cc2ccccc2)c1 | – | 25.1 µM (active)
C/C(=C\c1ccccc1)C1NC(=O)c2c(sc3c2CCCC3)N1 (configuration not stated) | -9.45 | –
CC(=O)NC(C)c1nc2ccccc2n1Cc1ccccc1F (configuration not stated) | 11 | –
Cc1ccccc1N1CCN(CCCN2C(=O)C3CCCCN3C2=O)CC1 (configuration not stated) | 17.8 | –
O=S(=O)(c1ccc(NC(=S)NN=C(C2CC2)C2CC2)cc1)N1CCOCC1 | – | 44.7 µM (active)
Fc1cccc(Cl)c1CSc1ccc(-c2ccco2)nn1 | – | 39.8 µM (active)
COc1cccc2cc(-c3cc(=O)oc4cc(C)c(O)cc34)oc12 | -19.1 | –
CN(CCNC(=O)c1cc2c(-c3ccccc3F)nn(C)c2s1)C1CCCCC1 | 5.98 | –
CC1(C)SC2c3ccccc3C(=O)N2[C@@H]1C(=O)NCc1ccco1 (some centres not stated) | -10.3 | –
